Assay results: PubChem BioAssay (NCI)
The panel holds about 79,000 compounds, 15% with a hit somewhere; the sample as a whole holds those more often. Activity calls are given as the source filed them. No stated cut-off is given here; in the data, active means growth inhibition above about 70%; inactive means the rest.

Legend:
[1] = NCI Yeast Anticancer Drug Screen. Data for the wt1 strain (AID 149);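 further: 0% = growth of vehicle-treated wt1 cultures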; conditions: S. cerevisiae wt1 strain (SPY 50644) growth inhibition, active compounds read high
Method in brief: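 Each compound is tested on wt1 yeast and the loss of growth versus vehicle gives the inhibition value.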

[2] = NCI Yeast Anticancer Drug Screen. Data for the rad50EPP+ strain (AID 151);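 further: 0% = growth of vehicle-treated control cultures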; conditions: S. cerevisiae rad50 mutant strain, active compounds read high
Method in brief: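 In this screen, rad50EPP+ yeast were exposed to compounds. Growth inhibition was scored against vehicle-treated controls.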

[3] = NCI Yeast Anticancer Drug Screen. Data for the mgt1 strain (AID 153); conditions: S. cerevisiae mgt1 mutant growth inhibition, active compounds read high
Method in brief: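 mgt1 strain exposed; growth vs vehicle control recorded as inhibition.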

[4] = NCI Yeast Anticancer Drug Screen. Data for the rad50 strain (AID 155);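 further: 0% = growth of vehicle-only cultures of the same strain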; conditions: S. cerevisiae rad50 strain growth inhibition, active compounds read high
Method in brief: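 Vehicle-treated cultures provide the reference for the growth inhibition reported for compound-exposed, repair-deficient yeast.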

[5] = NCI Yeast Anticancer Drug Screen. Data for the mec2-1 strain (AID 157); conditions: S. cerevisiae mec2-1 strain, active compounds read high
Method in brief: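 Vehicle-treated cultures served as reference for growth inhibition of compound-exposed mec2-1 yeast.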

[6] = NCI Yeast Anticancer Drug Screen. Data for the rad14 strain (AID 159);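 further: 0% = growth of vehicle-treated control cultures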; conditions: S. cerevisiae rad14 strain growth inhibition, active compounds read high
Method in brief: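 Inhibition of growth is reported for a repair-deficient yeast mutant following compound treatment, calculated relative to cultures that received vehicle.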

[7] = NCI Yeast Anticancer Drug Screen. Data for the sgs1 mgt1 strain (AID 161);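 further: 0% = growth of cultures given vehicle only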; conditions: S. cerevisiae sgs1 mgt1 strain, active compounds read high
Method in brief: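 Inhibition of yeast growth, normalised to vehicle-treated controls, is reported for a strain bearing genetic alterations in DNA damage repair.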

[8] = NCI Yeast Anticancer Drug Screen. Data for the CLN2oe strain (AID 163);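 further: 0% = growth of vehicle-only control cultures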; conditions: S. cerevisiae CLN2oe strain, active compounds read high
Method in brief: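 Inhibition relative to vehicle-treated yeast is reported. Cells: strain with genetic alteration in cell-cycle control, grown with compound.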

[9] = NCI Yeast Anticancer Drug Screen. Data for the bub3 strain (AID 167); conditions: S. cerevisiae bub3 mutant strain, active compounds read high
Method in brief: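 Mutant yeast screening strain plus compound; vehicle-treated cultures serve as the 0% inhibition reference.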

[10] = NCI Yeast Anticancer Drug Screen. Data for the wt2 strain (AID 169); conditions: S. cerevisiae wt2 strain growth inhibition, active compounds read high
Method in brief: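 Inhibition of yeast growth was determined after compound treatment, normalised to controls receiving only vehicle.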

[11] = NCI Yeast Anticancer Drug Screen. Data for the mlh1 strain (AID 171);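 further: 0% = growth of vehicle-treated control cultures of the same strain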; conditions: S. cerevisiae mlh1 strain growth inhibition, active compounds read high
Method in brief: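 Vehicle-normalised growth inhibition of a repair- or checkpoint-altered yeast strain following compound treatment.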

[12] = NCI Yeast Anticancer Drug Screen. Data for the sgs1 strain (AID 173);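 further: 0% = growth of vehicle-only control cultures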; conditions: S. cerevisiae sgs1 mutant, active compounds read high
Method in brief: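 Screen format: yeast with repair or checkpoint alterations, compound exposure, growth read relative to vehicle.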

[13] = NCI Yeast Anticancer Drug Screen. Data for the mlh1 rad18 strain (AID 175); conditions: S. cerevisiae mlh1 rad18 strain growth inhibition, active compounds read high
Method in brief: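 Vehicle-treated cultures served as the reference for growth inhibition in a yeast strain carrying DNA damage repair alterations exposed to each compound.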

[14] = NCI Yeast Anticancer Drug Screen. Data for the rad18 strain (AID 177); conditions: S. cerevisiae rad18 mutant growth inhibition, active compounds read high
Method in brief: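 Test articles were incubated with altered yeast defective in DNA damage repair. Results are given as inhibition of growth versus vehicle.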

[15] = NCI Yeast Anticancer Drug Screen. Data for the cln2 rad14 strain (AID 165);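 further: 0% = growth equal to vehicle treated cultures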; conditions: S. cerevisiae cln2 rad14 strain, active compounds read high
Method in brief: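 Each compound was tested on cln2 rad14 yeast. Inhibition of growth was calculated against vehicle-exposed controls.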

[16] = at 5.0 µM (retest, dose inferred, filed as 0.5)
[17] = at 50.0 µM (retest, dose inferred, filed as 5.0)

Measured: growth inhibition

C=Cc1c(C)c(O)cc2c1-c1ccc(O)c(C)c1CC2
inactive: [1]; at 1.2 µM -8% | [1]; at 3.7 µM -4% | [1]; at 11.0 µM -11% | [2]; at 1.2 µM 1% | [2]; at 3.7 µM 24% | [2]; at 11.0 µM 16% | [2]; at 33.0 µM 40% | [3]; at 1.2 µM -18% | [3]; at 3.7 µM -1% | [3]; at 11.0 µM -3% | [4]; at 1.2 µM -20% | [4]; at 3.7 µM -3% | [4]; [16] 46% | [4]; at 11.0 µM 12% | [4]; at 50.0 µM -24.6% | [5]; at 1.2 µM -19% | [5]; at 3.7 µM -8% | [5]; [16] 22% | [5]; at 11.0 µM -7% | [5]; at 50.0 µM -52.2% | [6]; at 1.2 µM -21% | [6]; at 3.7 µM -21% | [6]; at 11.0 µM -19% | [7]; [16] 55% | [7]; at 50.0 µM -18.5% | [8]; at 1.2 µM 10% | [8]; at 3.7 µM 5% | [8]; at 11.0 µM 26% | [9]; at 1.2 µM -9% | [9]; at 3.7 µM -11% | [9]; [16] 28% | [9]; at 11.0 µM 5% | [9]; at 50.0 µM -43.2% | [10]; at 1.2 µM -63% | [10]; at 3.7 µM -43% | [10]; at 11.0 µM 37% | [10]; at 33.0 µM 46% | [11]; at 1.2 µM 12% | [11]; at 3.7 µM -8% | [11]; at 11.0 µM 3% | [12]; at 1.2 µM -7% | [12]; at 3.7 µM 16% | [12]; at 11.0 µM 36% | [13]; [16] 69% | [14]; at 1.2 µM -25% | [14]; at 3.7 µM -7% | [14]; at 11.0 µM 4%
active: [1]; at 33.0 µM 98% | [1]; at 100.0 µM 98% | [2]; at 100.0 µM 98% | [3]; at 33.0 µM 98% | [3]; at 100.0 µM 99% | [4]; at 33.0 µM 97% | [4]; [17] 75% | [4]; at 100.0 µM 99% | [5]; at 33.0 µM 98% | [5]; [17] 97% | [5]; at 100.0 µM 98% | [6]; at 33.0 µM 97% | [6]; at 100.0 µM 98% | [7]; [17] 93% | [8]; at 33.0 µM 98% | [8]; at 100.0 µM 99% | [9]; at 33.0 µM 98% | [9]; [17] 97% | [9]; at 100.0 µM 99% | [10]; at 100.0 µM 88% | [11]; at 33.0 µM 98% | [11]; at 100.0 µM 99% | [12]; at 33.0 µM 98% | [12]; at 100.0 µM 99% | [13]; [17] 87% | [13]; at 50.0 µM 89.3% | [14]; at 33.0 µM 98% | [14]; at 100.0 µM 99%

CC(=O)CC[N+](C)(C)C
inactive: [1]; at 1.2 µM 0% | [1]; at 3.7 µM 11% | [1]; at 11.0 µM 2% | [1]; at 33.0 µM -5% | [1]; at 100.0 µM 2% | [2]; at 1.2 µM -7% | [2]; at 3.7 µM 4% | [2]; at 11.0 µM -4% | [2]; at 33.0 µM -15% | [2]; at 100.0 µM 7% | [3]; at 1.2 µM -29% | [3]; at 3.7 µM -21% | [3]; at 11.0 µM -17% | [3]; at 33.0 µM -21% | [3]; at 100.0 µM -2% | [4]; at 1.2 µM -14% | [4]; at 3.7 µM -9% | [4]; [16] 31% | [4]; at 11.0 µM -4% | [4]; at 33.0 µM -14% | [4]; at 50.0 µM 0.7% | [4]; at 100.0 µM -13% | [5]; at 1.2 µM 4% | [5]; at 3.7 µM -3% | [5]; [16] 22% | [5]; at 11.0 µM -1% | [5]; at 33.0 µM -7% | [5]; [17] 59% | [5]; at 50.0 µM -22.7% | [5]; at 100.0 µM 4% | [6]; at 1.2 µM 5% | [6]; at 3.7 µM 6% | [6]; at 11.0 µM -5% | [6]; at 33.0 µM 0% | [6]; at 100.0 µM -2% | [7]; [16] 13% | [7]; [17] 51% | [7]; at 50.0 µM -30.9% | [8]; at 1.2 µM 17% | [8]; at 3.7 µM 28% | [8]; at 11.0 µM 31% | [8]; at 33.0 µM 31% | [8]; at 100.0 µM 36% | [15]; [16] 25% | [15]; [17] 30% | [15]; at 50.0 µM -41.7% | [9]; at 1.2 µM 12% | [9]; at 3.7 µM 16% | [9]; [16] 20% | [9]; at 11.0 µM 16% | [9]; at 33.0 µM 13% | [9]; [17] 14% | [9]; at 50.0 µM -24.3% | [9]; at 100.0 µM 27% | [10]; at 1.2 µM -22% | [10]; at 3.7 µM -1% | [10]; at 11.0 µM -25% | [10]; at 33.0 µM -31% | [10]; at 100.0 µM -30% | [12]; at 1.2 µM -8% | [12]; at 3.7 µM -12% | [12]; at 11.0 µM 3% | [12]; at 33.0 µM 3% | [12]; at 100.0 µM 23% | [13]; [16] 26% | [13]; at 50.0 µM 41.9% | [14]; at 1.2 µM -20% | [14]; at 3.7 µM -11% | [14]; at 11.0 µM 14% | [14]; at 33.0 µM -2% | [14]; at 100.0 µM -10%
active: [4]; [17] 100% | [13]; [17] 80%
